Screening data: PubChem BioAssay, National Center for Advancing Translational Sciences (NCATS)
Most compounds without a hit are left out; they make up all but 2.4% or so of the library.
D2 PAM-1: potentiates the human D2 dopamine receptor allosterically | P14416 | DiscoveRx D2 beta-arrestin cells, luminescence, 90 min; 100% = 57 uM dopamine signal | potentiation, % (concentration not given with the values) | hit rate 0.23% among 360,000 | AID 624464; in the data active = potentiation above about 50%
Target sequence (P14416 whole entry, looked up): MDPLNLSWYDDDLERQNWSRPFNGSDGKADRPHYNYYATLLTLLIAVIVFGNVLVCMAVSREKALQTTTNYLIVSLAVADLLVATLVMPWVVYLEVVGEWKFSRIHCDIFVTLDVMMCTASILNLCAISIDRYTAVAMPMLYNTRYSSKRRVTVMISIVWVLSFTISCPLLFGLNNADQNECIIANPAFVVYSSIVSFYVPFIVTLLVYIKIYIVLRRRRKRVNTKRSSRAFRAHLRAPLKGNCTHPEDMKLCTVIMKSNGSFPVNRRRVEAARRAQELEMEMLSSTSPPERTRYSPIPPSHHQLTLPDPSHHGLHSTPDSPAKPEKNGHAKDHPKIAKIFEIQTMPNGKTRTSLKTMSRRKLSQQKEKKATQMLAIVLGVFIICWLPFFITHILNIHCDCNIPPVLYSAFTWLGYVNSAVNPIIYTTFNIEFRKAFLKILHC
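PathHunter beta-arrestin assay in DiscoveRx D2 cells. Compounds were added with an EC20 of dopamine (50 nM final) for 90 min at 37 deg C. Luminescence was read 1 h after detection reagent, with 57 uM dopamine as the EC100 control.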
D2 ag-1: human D2 receptor agonism in beta-arrestin assay; P14416; DiscoveRx PathHunter D2 beta-arrestin, luminescence, 90 min; 100% = 57 uM dopamine signal; activation, % (test concentration not listed); hit rate 0.084% among 360,000; AID 624465; in the data active = activation above about 40%
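DiscoveRx PathHunter D2 beta-arrestin cells (2,100/well) attached overnight, then compound-stimulated 90 min at 37 C in HBSS/10 mM HEPES/0.1% Tween-20 buffer; beta-galactosidase complementation read by luminescence after 1 h at ambient temperature. Dopamine 57 uM final (EC100) as control.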
D2 PAM-2: D2 dopamine receptor (human) potentiation | P14416 | HEK293 T-REx D2, calcium flux, EC20 dopamine potentiation | potentiation, % at 10 µM | hit rate 0.34% among 340,000 | AID 485347;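 active = potentiation over 3 SD above the plate norm, cut at about 30% in these data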; note: 0% is about no effect
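Potentiation of an EC20 dopamine calcium response is measured in a force-coupled, tetracycline-inducible Hek293 Trex D2 line. Compound-only kinetic reads over 180 s flag agonists before dopamine addition.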
D2 antag: D2 dopamine receptor (human) antagonism; P14416; HEK293 TREx D2 cells, calcium flux, dopamine EC80; inhibition, % at 10 µM; hit rate 2% among 340,000; AID 485344; in the data active = inhibition above about 30%; inactive = below that, where a call was filed; note: 0% is about no effect
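HEK293 T-REx D2 cells, tet-induced, calcium dye no-wash. Cpd pintool add, 180 s kinetic, then EC80 DA, 180 s kinetic. Ca flux read.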
D2 ag-2: activates the human D2 dopamine receptor. activation, % at 2 µM. hit rate 0.53% among 340,000. HEK293 T-REx D2 cells, calcium flux agonist mode;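 active = activation over 3 SD above normal in the single-dose calcium agonist read, cut at about 30% in these data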; note: 0% is about no effect
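Agonism scored from kinetic calcium signal (1 read/sec, 180 s) following compound pin transfer, after a 10 s baseline. Cells: HEK293 Trex line expressing inducible D2 receptor coupled to calcium, dye-loaded after overnight culture at 30 C.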
Active calls of the source: *; . = no result given.

SMILES | D2 PAM-1 | D2 ag-1 | D2 PAM-2 | D2 antag | D2 ag-2
Cc1oc2cc(O)ccc2c(=O)c1Oc1ccccc1Br | 2 | -3 | -6 | 37* | -2
CNC(=S)NC1CC2CCCC(C1)N2Cc1ccccc1OC (configuration not stated) | -17 | 1 | -8 | 0 | 1
Cc1ccc(C)c(NC(=S)NNC(=O)c2cc3c(s2)CCC(C)C3)c1 (configuration not stated) | -7 | -1 | -9 | . | .
COC1=C/C(=C/c2c(O)c(C#N)c3ccccn23)C=CC1=O | -7 | -2 | -3 | 33* | 2
COCC(=O)N/N=C/c1c(C)[nH]n(-c2ccccc2)c1=O | -10 | -4 | 33* | 4 | 0
COc1ccccc1C(=O)NC1CC2CCCC(C1)N2Cc1ccccc1 (configuration not stated) | -39 | 3 | . | . | .
O=C(O)COc1ccc2c3c(c(=O)oc2c1)CCC3 | -20 | -5 | 2 | 39* | 0
COc1ccc(OC)c(CN2CCN(CCCc3ccccc3)C(CCO)C2)c1 (configuration not stated) | -4 | -2 | -35 | 69* | 1
CN(CCN1CCc2ccccc2C1)Cc1nc(Cc2ccccc2F)no1 | -15 | 1 | -12 | 41* | -2
Cc1cccc(C)c1NC(=O)C(c1cccs1)N(Cc1ccco1)C(=O)Cn1nnc2ccccc21 (configuration not stated) | 13 | -11 | 35* | 5 | 0
CN(C)CC#CCC(O)(c1ccccc1)c1ccccc1 | -12 | -5 | 4 | -1 | -1
CCOC(=O)c1ccc(Nc2ccc(C(C)=O)cc2)cc1 | 5 | 3 | . | . | .
O=C(NCCNC(=O)c1ccco1)c1ccco1 | 1 | -4 | . | -2 | -3
O=C(NC1CC2CCCC(C1)N2Cc1ccccc1)c1cccc(F)c1 (configuration not stated) | -80 | -1 | -22 | 84* | 0
Cc1ccc2c(c1)N(CC(=O)N1CCCC1)C(=O)CO2 | -2 | -3 | -8 | 1 | 1
COc1ccc(NC(=O)CN(C)C(=O)c2ccccc2OC)cc1 | -1 | -1 | 2 | -3 | 0
CCn1c(=O)c([N+](=O)[O-])c(NCC(O)c2ccccc2)c2ccccc21 (configuration not stated) | -27 | -3 | -19 | -10 | -1
COc1ccc(C2CC(c3cccs3)=NN2c2ccc(C=O)cc2)cc1 (configuration not stated) | 3 | -5 | -7 | -3 | 31*
CCOc1ccc(OCCNC2CCCC2)cc1 | -5 | -4 | -3 | 16 | 0
Cc1ccccc1OCc1nc(-c2ccc(NC(=O)c3ccco3)cc2)no1 | 6 | 7 | 43* | -31 | -1
Cc1nc(=O)c(-c2ccccc2)c(C)n1-c1cccc(C(=O)O)c1 | 6 | -2 | -8 | 31* | 0
Cn1cccc1-c1cc(C(=O)N/N=C/c2cc(Br)ccc2O)[nH]n1 | -30 | 7 | . | . | .
COc1ccc(CCN(C)CCCC(C#N)(c2cc(OC)c(OC)c(OC)c2)C(C)C)cc1OC (configuration not stated) | -25 | -3 | -26 | 45* | -2
COc1ccc(Br)cc1/C=N/NC(=O)C[n+]1ccccc1 | -8 | -6 | -20 | 40* | 1
COc1ccccc1N1CCN(CC(=O)Nc2ccc3c(c2)OCCO3)CC1 | 5 | 1 | 19 | -24 | -1
SMILES | D2 PAM-1 | D2 ag-1 | D2 PAM-2 | D2 antag | D2 ag-2
Cn1c2ccc(F)cc2c2nnc(SCCN3CCOCC3)nc21 | -13 | -3 | 3 | 35* | 0
O=C(Nc1cccc(F)c1)Nc1c[nH]c(=O)[nH]c1=O | -5 | -3 | -7 | 12 | 1
CCCNC(=O)CSC1=N/C(=C/c2ccc(F)cc2)C(=O)N1CC | -13 | -2 | 9 | 35* | 0
CCOc1ccccc1-n1c(SCC(=O)N2CCCC2)nnc1-c1ccc(O)cc1 | -3 | 0 | 31* | 2 | -1
Cc1ccc(OCC(=O)N(Cc2cccc(F)c2)C2CCS(=O)(=O)C2)cc1 (configuration not stated) | -8 | -2 | 1 | 10 | 0
O=C(NCCS(=O)(=O)N1CCN(c2ccccc2F)CC1)c1ccco1 | 10 | -1 | -3 | -3 | -1
